Results reported in PubChem BioAssay (Tox21).
“And” between values parts separate entries of the source, which are not always exact repeats. Equal entries are not always repeated. Records with an inconclusive call do not appear. A structure can be active in one record and inactive in another. The source made the active and inactive calls. Unless noted, calls follow the shape of the dose curve; as a rule, active = well fitted curve in the direction sought with a large enough effect in the repeat runs; inconclusive = weak or mixed curves; inactive = no such curve, though single readings can be large; an effect the other way counts as inactive or inconclusive.

Columns and labels:
[1] = qHTS assay to identify small molecule agonists of the NFkB signaling pathway (AID 1159509; active = well fitted curve in the direction sought with a large enough effect in the signal ratio in the repeat runs, not every such curve was filed as active; the % refers to the signal ratio; also: % is scaled to controls: 0 for no effect and ±100 for the full control effect)
Method in brief: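 Readout: FRET fluorescence, 405 nm excitation, 460/530 nm emission; beta-lactamase expression disrupts FRET. Cells: ME-180 stably carrying NF-kB-driven bla reporter. Compound exposure 5 hr, 37 C, 5% CO2.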

[2] = qHTS assay to identify small molecule agonists of the NFkB signaling pathway - cell viability counter screen (AID 1159515; calls by dose curve; also: % is scaled to controls: 0 for no effect and ±100 for the full control effect; nearly all actives have a fitted effect of over 55% in size)
Method in brief: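 Parallel cytotoxicity counter screen in ME-180 cells carrying an NFkB-response-element beta-lactamase reporter, 2,000 cells/well. Compound exposure lasted 5 hr at 37 C, 5% CO2. Cell viability was quantified by CellTiter-Glo luminescence.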

[3] = qHTS assay to identify small molecule agonists of the endoplasmic reticulum stress response signaling pathway (AID 1159516; active = well fitted activation curve with a large enough effect in the signal ratio in the repeat runs, not every such curve was filed as active; the % refers to the signal ratio; also: % is scaled to controls: 0 for no effect and ±100 for the full control effect)
Method in brief: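 Using a HeLa line with an ESRE-driven beta-lactamase gene, agonist activity was measured by FRET substrate fluorescence (460 and 530 nm emission) after cells were treated with compounds for 5 hr at 37 C and 5% CO2.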

[4] = qHTS assay to identify small molecule agonists of the endoplasmic reticulum stress response signaling pathway - cell viability counter screen (AID 1159517; calls by dose curve;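 also: HeLa cells carrying an ER stress response element beta-lactamase reporter; % is scaled to controls: 0 for no effect and ±100 for the full control effect; nearly all actives have a fitted effect of over 50% in size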)
Method in brief: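 After overnight attachment, ESRE-bla HeLa cells were treated with Tox21 library compounds for 5 hr. CellTiter-Glo luminescence, read 30 min post-addition at room temperature, reported viability.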

[5] = qHTS assay to identify small molecule antagonists of the retinoid-related orphan receptor gamma (ROR-gamma) signaling pathway - cell viability counter screen (AID 1159520); also: % is scaled to controls: 0 for no effect and ±100 for the full control effect; nearly all actives have a fitted effect of over 50% in size
Method in brief: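 Cytotoxicity was read from cellular ATP (CellTiter-Glo luminescence) after 16 hr at 37 C with 1 uM doxycycline induction. The inducer was added 2 hr after compound transfer to Tet-on ROR gamma CHO cells.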

[6] = biological target: Nuclear receptor ROR-gamma (Homo sapiens) (UniProt P51449); test: qHTS assay to identify small molecule antagonists of the retinoid-related orphan receptor gamma (ROR-gamma) signaling pathway (AID 1159521;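 also: CHO cells with doxycycline inducible ROR-gamma driving an RORE luciferase reporter; top concentration of the series differs between compounds; % is scaled to controls: 0 for no effect and ±100 for the full control effect; nearly all actives have a fitted effect of over 50% in size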)
Method in brief: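 RORγ antagonism is scored from reduced reporter luminescence in Tet-on CHO cells. Induction used 1 uM final doxycycline hyclate for 16 h at 37 C, following a 2 h compound exposure.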

[7] = qHTS assay to identify small molecule agonists of the AP-1 signaling pathway - cell viability counter screen (AID 1159525; calls by dose curve; also: nearly all actives have a fitted effect of over 55% in size)
Method in brief: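 Intracellular ATP by Cell Titer Glo luminescence (30 min, RT) in the same ME-180 AP-1-bla wells after the 5 h compound exposure at 37 °C. Normalised to tetra n-octyl ammonium bromide and DMSO controls.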

[8] = qHTS assay to identify small molecule agonists of the AP-1 signaling pathway (AID 1159526; calls by dose curve; also: % is scaled to controls: 0 for no effect and ±100 for the full control effect)
[9] = biological target: Retinoic acid receptor RXR-alpha (Homo sapiens) (UniProt P19793); test: qHTS assay to identify small molecule agonists of the RXR signaling pathway (AID 1159527; calls by dose curve; also: % is scaled to controls: 0 for no effect and ±100 for the full control effect; nearly all actives have a fitted effect of over 35% in size)
Chain of Retinoic acid receptor RXR-alpha (Homo sapiens) (P19793 whole entry, looked up): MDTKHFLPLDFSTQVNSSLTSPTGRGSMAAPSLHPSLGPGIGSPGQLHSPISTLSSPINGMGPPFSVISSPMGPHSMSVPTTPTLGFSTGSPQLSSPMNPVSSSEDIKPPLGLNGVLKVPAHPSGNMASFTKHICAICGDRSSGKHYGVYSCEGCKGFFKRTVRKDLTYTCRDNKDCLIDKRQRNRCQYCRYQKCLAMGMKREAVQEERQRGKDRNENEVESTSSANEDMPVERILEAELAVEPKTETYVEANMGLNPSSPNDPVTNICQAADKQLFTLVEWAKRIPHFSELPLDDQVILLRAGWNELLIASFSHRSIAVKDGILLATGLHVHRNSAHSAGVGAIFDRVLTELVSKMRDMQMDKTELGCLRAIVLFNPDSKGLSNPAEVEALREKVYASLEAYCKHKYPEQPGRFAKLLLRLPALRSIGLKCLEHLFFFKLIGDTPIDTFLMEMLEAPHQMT
Method in brief: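 qHTS of the Tox21 10K library in GeneBLAzer RXR-alpha HEK 293T cells carrying a beta-lactamase reporter […]; 16 hr treatment, 9-cis retinoic acid as agonist control, FRET read-out.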

[10] = qHTS assay to identify small molecule agonists of the RXR signaling pathway - cell viability counter screen (AID 1159529); also: % is scaled to controls: 0 for no effect and ±100 for the full control effect; nearly all actives have a fitted effect of over 50% in size
Method in brief: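 Cell viability is measured by CellTiter-Glo luminescence, 30 min at room temperature, in wells already read for beta-lactamase. Engineered HEK 293T cells (RXR-alpha-UAS-bla) are dosed 16 hr at 37 C. Tetraoctyl ammonium bromide serves as positive control.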

[11] = qHTS assay to identify small molecule antagonists of the retinoid acid receptor (RAR) signaling pathway - cell viability counter screen (AID 1159551); also: % is scaled to controls: 0 for no effect and ±100 for the full control effect; nearly all actives have a fitted effect of over 35% in size
Method in brief: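 ATP-based viability, C3RL4 cells, 6 h at 37 C with 1 uM final retinol co-added after compound; luminescence read 30 min post CellTiter-Glo, RT.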

[12] = qHTS assay to identify small molecule antagonists of the retinoic acid receptor (RAR) signaling pathway (AID 1159552)
Method in brief: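 Quantitative HTS in C3RL4 RARE-luciferase reporter cells. Compounds were added with 1 uM (final) retinol; luminescence was read after 6 hr.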

[13] = qHTS assay to identify small molecule agonists of the retinoic acid receptor (RAR) signaling pathway (AID 1159553); conditions: C3RL4 RARE luciferase reporter, agonist, 6 h; also: potency is read from the fitted curve at half-maximal effect; as to activation: % is scaled to controls: 0 for no effect and ±100 for the full control effect
Method in brief: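 Quantitative high-throughput format: the Tox21 10K library was tested on C3RL4 RARE-luciferase cells for 6 hr at 37 C and 5% CO2, with luminescence measured after a 30 min room-temperature reagent step.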

[14] = biological target: Luciferin 4-monooxygenase (Photinus pyralis) (UniProt P08659); test: qHTS assay to identify small molecule inhibitors of firefly luciferase (AID 1224835); also: nearly all actives have a fitted effect of over 25% in size; also: potency is read from the fitted curve at half-maximal effect
Chain of Luciferin 4-monooxygenase (Photinus pyralis) (P08659 whole entry, looked up): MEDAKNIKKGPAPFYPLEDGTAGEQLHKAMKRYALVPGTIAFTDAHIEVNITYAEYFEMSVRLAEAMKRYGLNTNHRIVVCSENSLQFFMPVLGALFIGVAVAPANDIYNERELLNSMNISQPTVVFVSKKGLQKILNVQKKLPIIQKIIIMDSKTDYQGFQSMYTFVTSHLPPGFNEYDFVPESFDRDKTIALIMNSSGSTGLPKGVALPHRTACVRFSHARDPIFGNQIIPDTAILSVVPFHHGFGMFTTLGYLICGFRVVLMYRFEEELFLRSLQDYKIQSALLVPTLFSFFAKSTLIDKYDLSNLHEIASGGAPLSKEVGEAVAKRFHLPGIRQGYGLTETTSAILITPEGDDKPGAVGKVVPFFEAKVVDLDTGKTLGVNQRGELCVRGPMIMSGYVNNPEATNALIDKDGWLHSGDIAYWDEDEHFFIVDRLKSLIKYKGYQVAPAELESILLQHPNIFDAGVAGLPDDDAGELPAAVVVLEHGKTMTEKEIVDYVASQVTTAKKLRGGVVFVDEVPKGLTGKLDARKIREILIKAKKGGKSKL
Method in brief: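 Inhibition of purified Photinus luciferase is measured by luminescence. Substrate levels (D-luciferin, ATP) sit at their KM values. Each compound is tested in a concentration series.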

[15] = qHTS assay to identify small molecule agonists of the constitutive androstane receptor (CAR) signaling pathway - cell viability counter screen (AID 1224836); also: % is scaled to controls: 0 for no effect and ±100 for the full control effect; nearly all actives have a fitted effect of over 45% in size
Method in brief: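 Counter screen multiplexed with the CAR reporter readout: HepG2 cells co-transfected with hCAR and the CYP2B6-2.2kb construct receive a 15-concentration compound series and 0.75 uM PK11195 (final), then CellTiter-Fluor fluorescence is read after 23 h.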

[16] = qHTS assay to identify small molecule antagonists of the constitutive androstane receptor (CAR) signaling pathway - cell viability counter screen (AID 1224837); also: % is scaled to controls: 0 for no effect and ±100 for the full control effect; nearly all actives have a fitted effect of over 45% in size
Method in brief: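 Cells are seeded, rested 4 hr at 37 C/5% CO2, dosed with compound (15-point series) and 50 nM CITCO, incubated a further 23 hr, and then CellTiter-Fluor reagent is added before fluorescence is read. The line is HepG2 with stable hCAR and CYP2B6-2.2kb.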

[17] = biological target: Nuclear receptor subfamily 1 group I member 3 (Homo sapiens) (UniProt Q14994); test: qHTS assay to identify small molecule antagonists of the constitutive androstane receptor (CAR) signaling pathway (AID 1224838);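 also: HepG2 cells stably expressing hCAR with CYP2B6 luciferase reporter stimulated by CITCO; % is scaled to controls: 0 for no effect and ±100 for the full control effect; nearly all actives have a fitted effect of over 40% in size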
Chain of Nuclear receptor subfamily 1 group I member 3 (Homo sapiens) (Q14994 whole entry, looked up): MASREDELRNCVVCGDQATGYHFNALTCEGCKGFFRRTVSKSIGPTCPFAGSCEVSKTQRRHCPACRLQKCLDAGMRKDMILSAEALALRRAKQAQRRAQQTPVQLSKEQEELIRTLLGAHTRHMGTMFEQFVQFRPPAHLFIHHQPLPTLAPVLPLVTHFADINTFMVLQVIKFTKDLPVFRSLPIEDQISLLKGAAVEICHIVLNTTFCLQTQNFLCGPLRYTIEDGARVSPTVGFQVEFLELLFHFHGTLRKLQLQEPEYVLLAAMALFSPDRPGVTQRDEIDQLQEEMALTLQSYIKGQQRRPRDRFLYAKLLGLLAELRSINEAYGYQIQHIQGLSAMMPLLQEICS
Method in brief: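 Luminescence from a CYP2B6-2.2kb promoter reporter in hCAR-expressing HepG2 cells reflects CAR signaling. Cells received compounds at 15 concentrations and 50 nM CITCO (final), then incubated 24 h at 37 C/5% CO2.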

[18] = qHTS assay to identify small molecule antagonists of the estrogen related receptor (ERR) signaling pathway from Tox21 library - cell viability counter screen (AID 1224834); also: % is scaled to controls: 0 for no effect and ±100 for the full control effect; nearly all actives have a fitted effect of over 30% in size
Method in brief: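 Compounds in DMSO were pinned onto ERR cells that had been incubated for 6 h, and the plates were held at 37 C for 17.5 h. CellTiter-Fluor reagent was then added and fluorescence was measured after 30 min.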

[19] = activation: at 73.3 µM (top of the series) unless noted

Cc1[nH]c(=O)n(C(C)(C)C)c(=O)c1Cl
inactive: outcome [1] | outcome [2] | outcome [3] | outcome [4] | Potency [5] | Potency [6] | Potency [7] | Potency [8] | Potency [9] | Potency [10] | outcome [11] | Potency [12] | Potency [13, 19] | Potency [14] | Potency [15] | Potency [16] | Potency [17]

CC(C)(C)C(O)(CCc1ccc(Cl)cc1)Cn1cncn1 (configuration not stated)
active: activation [13, 19] -3.95% [at 94.8 µM]
inactive: outcome [1] | outcome [2] | outcome [3] | outcome [4] | Potency [5] | Potency [6] | Potency [7] | Potency [8] | Potency [9] | Potency [10] | outcome [11] | Potency [12] | activation ([13]; at 73.3 µM (top of the series)) -2.94% | Potency [14] | Potency [15] | Potency [16] | Potency [17]

CC(C)OC(=O)Nc1ccccc1
active: Potency [13, 19] 30.7 µM | Potency [14] 40 µM and 35.6 µM
inactive: outcome [1] | outcome [2] | outcome [3] | outcome [4] | Potency [5] | Potency [6] | Potency [7] | Potency [8] | Potency [9] | Potency [10] | outcome [11] | Potency [12] | Potency [15] | Potency [16] | Potency [17]

O=C1CCCN1
inactive: outcome [1] | outcome [2] | outcome [3] | outcome [4] | Potency [5] | Potency [6] | Potency [7] | Potency [8] | Potency [9] | Potency [10] | outcome [11] | Potency [18] | Potency [14] | Potency [15] | Potency [16] | Potency [17]

CN(C)CCO
inactive: outcome [1] | outcome [2] | outcome [3] | outcome [4] | Potency [5] | Potency [6] | Potency [7] | Potency [8] | Potency [9] | Potency [10] | outcome [11] | Potency [12] | Potency [13, 19] | Potency [18] | Potency [14] | Potency [15] | Potency [16] | Potency [17]

COC(=O)c1ccccc1C(=O)OC
inactive: outcome [1] | outcome [2] | outcome [3] | outcome [4] | Potency [5] | Potency [6] | Potency [7] | Potency [8] | Potency [10] | outcome [11] | Potency [12] | Potency [13, 19] | Potency [18] | Potency [14] | Potency [15] | Potency [16] | Potency [17]

O=[N+]([O-])c1ccccc1
inactive: outcome [1] | outcome [2] | outcome [3] | outcome [4] | Potency [5] | Potency [6] | Potency [7] | Potency [8] | Potency [9] | Potency [10] | outcome [11] | Potency [12] | Potency [13, 19] | Potency [14] | Potency [15] | Potency [16]

CC1C=[C-]C=C1.[C-]#[O+].[C-]#[O+].[C-]#[O+].[Mn]
inactive: outcome [1] | outcome [2] | outcome [3] | outcome [4] | Potency [5] | Potency [6] | Potency [7] | Potency [8] | Potency [9] | Potency [10] | outcome [11] | Potency [12] | Potency [13, 19] | Potency [18] | Potency [14] | Potency [15] | Potency [16] | Potency [17]
